LYPLA1 inh = LYPLA1 inhibitors, primary screen, counter-screen for PME1 inhibitor project, biochemical, fluorescence polarization, FP-Rh probe ABPP. Acyl-protein thioesterase 1 (Homo sapiens), O75608. recombinant LYPLA1. inhibition, % at 5.9 µM. actives 0.16% (n = 320,000). AID 2174, 2009;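 active means inhibition above the mean of all tested compounds plus 3 SD, set per campaign, cut at about 14% in these data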;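 further: inhibitors block serine hydrolase probe labeling of LYPLA1 so polarization falls; 0% = enzyme with DMSO and 100% = wells lacking LYPLA1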
PREPL inh = PREPL enzyme inhibitors, primary screen, biochemical, fluorescence polarization. inhibition, % at 5.96 µM. Prolyl endopeptidase-like (Homo sapiens), Q4J6C6. actives 0.68% (n = 320,000). recombinant PREPL, fluorescence polarization activity-based probe; in the data active means inhibition above about 43%;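 further: 0% = enzyme with DMSO and 100% = wells lacking enzyme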
Target sequence (Q4J6C6 whole entry, looked up): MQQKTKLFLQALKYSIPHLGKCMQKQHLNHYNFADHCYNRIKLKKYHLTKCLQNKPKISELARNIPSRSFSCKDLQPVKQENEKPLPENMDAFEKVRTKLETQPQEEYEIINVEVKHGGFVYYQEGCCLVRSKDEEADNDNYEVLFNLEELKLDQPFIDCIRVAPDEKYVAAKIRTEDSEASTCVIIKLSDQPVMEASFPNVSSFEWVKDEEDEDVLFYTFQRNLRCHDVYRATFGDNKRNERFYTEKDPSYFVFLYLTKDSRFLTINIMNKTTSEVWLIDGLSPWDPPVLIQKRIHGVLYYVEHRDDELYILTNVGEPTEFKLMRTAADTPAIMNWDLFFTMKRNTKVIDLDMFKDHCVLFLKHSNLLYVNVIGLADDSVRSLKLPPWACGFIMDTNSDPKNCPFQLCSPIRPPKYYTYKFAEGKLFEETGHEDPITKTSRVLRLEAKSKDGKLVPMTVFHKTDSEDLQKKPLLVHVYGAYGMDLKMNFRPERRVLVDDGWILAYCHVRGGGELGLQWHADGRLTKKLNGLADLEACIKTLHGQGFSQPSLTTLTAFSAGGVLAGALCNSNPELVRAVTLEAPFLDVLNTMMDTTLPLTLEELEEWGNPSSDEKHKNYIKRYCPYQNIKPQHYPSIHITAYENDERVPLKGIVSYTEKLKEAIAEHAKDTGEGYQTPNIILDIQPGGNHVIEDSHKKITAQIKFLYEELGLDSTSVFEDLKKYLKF
PME-1 primary = PME-1 inhibitors via competitive probe labeling, primary screen, biochemical, fluorescence polarization, FP-Rh probe, HTS; inhibition, % at 5.9 µM; Protein phosphatase methylesterase 1 (Homo sapiens), Q9Y570; recombinant PME-1; actives 0.53% (n = 320,000); AID 2130, 2009;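 active means inhibition above the campaign mean of all compounds plus 3 SD, cut at about 26% in these data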;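 further: competitive labeling of PME-1 active site by serine hydrolase directed probe; 0% = PME-1 with DMSO and 100% = wells lacking PME-1 enzyme; inhibitors block probe labeling so polarization falls and inhibition rises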
Fam108B inh = mouse Fam108B serine hydrolase inhibitors, primary screen, counter-screen for RBBP9 inhibitor project, biochemical, fluorescence polarization; recombinant Fam108B, FP-Rh probe fluorescence polarization; inhibition, % at 9.51 µM; actives 0.33% (n = 300,000); AID 1947, 2009;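 active means inhibition above the screen mean inhibition plus 3 SD, computed separately per campaign, cut at about 18% in these data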;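 further: inhibitors lower polarization as less probe binds the enzyme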
LYPLA2 counter = LYPLA2 inhibitors, primary screen, counter-screen for PME1 inhibitor project, biochemical, fluorescence polarization, FP-Rh probe ABPP; inhibition, % at 5.9 µM; actives 0.38% (n = 320,000); Acyl-protein thioesterase 2 (Homo sapiens), O95372; recombinant LYPLA2;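 active means inhibition above the screen-wide mean plus 3 SD, limit set per campaign, cut at about 26% in these data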;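 further: 0% = LYPLA2 with DMSO and 100% = wells lacking LYPLA2 enzyme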
Fam108b confirm = mouse Fam108b serine hydrolase inhibitors, confirmation, counter-screen for RBBP9 inhibitor project, biochemical, fluorescence polarization, triplicate. shares compounds with Fam108B inh. recombinant Fam108b, FP-Rh probe fluorescence polarization. inhibition, % at 9.51 µM. actives 44% (n = 930). AID 1978, 2009;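 active means inhibition above a limit from the primary screen, the mean over all compounds plus 3 SD, cut at about 19% in these data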;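 further: 0% = median of active Fam108b wells and 100% = catalytically dead S170A mutant; inhibitors free the probe so polarization falls as inhibition rises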
Fam108b inh = inhibition of mouse Fam108b by HTS hits, late-stage follow-up, biochemical, gel-based ABPP, soluble recombinant form; shares compounds with Fam108B inh; fluorophosphonate probe; AID 588649, 2011; actives 44% (n = 260); inhibition, % at 20 µM; in the data active means inhibition above about 40%
Numbers without * were called inactive. Shown are actives, neighbours in structure and some others; about 1.3% of the full set was active somewhere.

`COC(=O)c1ccc(=O)c2nc3/c(=C/O)c(O)cc(=O)c3[nH]c12` gave LYPLA1 inh -5, PREPL inh 25, PME-1 primary 14, Fam108B inh 33*, LYPLA2 counter 4 and Fam108b confirm 49*.
CC(=O)NCC(=O)NC1CC(C)(C)Cc2c1cnn2-c1ccccc1 (configuration not stated) was read as LYPLA1 inh -2, PREPL inh -17, PME-1 primary 3, Fam108B inh -3 and LYPLA2 counter -3.
For Oc1ccc(/C=N/Nc2ccc(Cl)nn2)c(O)c1O the results were LYPLA1 inh -5, PREPL inh 27, PME-1 primary -3, Fam108B inh 23*, LYPLA2 counter 1 and Fam108b confirm -8.
For c1ccc(Nc2nc3ccccc3n3nnnc23)cc1 the results were LYPLA1 inh -3, PREPL inh 2, PME-1 primary 11, Fam108B inh 1 and LYPLA2 counter -2.
For Cc1ccc(C(C)C)c(OCc2ccc(C(=O)N/N=C/c3cccc(O)c3O)cc2)c1 the results were LYPLA1 inh -23, PREPL inh 15, PME-1 primary 49*, Fam108B inh 28*, LYPLA2 counter 2 and Fam108b confirm 10.
For Cc1ccccc1-c1nc2sc3c(c2c(=O)o1)CCC3 the results were LYPLA1 inh 1, PREPL inh 15, PME-1 primary -5, Fam108B inh 21*, LYPLA2 counter -1 and Fam108b confirm 11.
`CC(C)=C1SC(N2CCN(c3cccc(C(F)(F)F)c3)CC2)=NC1=O` gave LYPLA1 inh -5, PREPL inh 13, PME-1 primary 4, Fam108B inh -2 and LYPLA2 counter 4.
For CCOC(=O)C1CCN(C(=O)c2cc3cc(C)ccc3[nH]2)CC1 the results were LYPLA1 inh 1, PREPL inh -8, PME-1 primary -5, Fam108B inh -3 and LYPLA2 counter -1.
Screening O=[N+]([O-])c1ccc(OCCOCCOc2ccc([N+](=O)[O-])cc2)cc1 returned LYPLA1 inh -3, PREPL inh -4, PME-1 primary -1, Fam108B inh -1 and LYPLA2 counter -2.
COc1cccc(/C=N/Nc2nc3ccccc3n3cnnc23)c1O was read as LYPLA1 inh -3, PREPL inh 41, PME-1 primary 29*, Fam108B inh 11 and LYPLA2 counter -3.
COc1ccccc1NC(=O)c1cc2cc(Br)ccc2cc1O was read as LYPLA1 inh -17, PREPL inh 16, PME-1 primary 7, Fam108B inh 38*, LYPLA2 counter -6 and Fam108b confirm 18.
Screening O=C(CN1CCN(c2ccc(O)cc2)CC1)Nc1cc(S(=O)(=O)N2CCCC2)ccc1Cl returned LYPLA1 inh 2, PREPL inh 14, PME-1 primary 37*, Fam108B inh 3 and LYPLA2 counter 3.
`Cc1ccc(S(=O)(=O)Nc2csc(C)c2C(=O)O)cc1` gave LYPLA1 inh -1, PREPL inh -2, PME-1 primary 2, Fam108B inh 47*, LYPLA2 counter -4 and Fam108b confirm 2.
`Cc1cc(C)c(Nc2cc(S(=O)(=O)O)c(N)c3c2C(=O)c2ccccc2C3=O)c(C)c1` gave LYPLA1 inh 55*, PREPL inh 57*, PME-1 primary 64*, Fam108B inh 70*, LYPLA2 counter 27* and Fam108b confirm 93*.
For COc1ccc(-c2csc3nc(-c4ccccc4F)oc(=O)c23)cc1 the results were LYPLA1 inh -6, PREPL inh 7, PME-1 primary 12, Fam108B inh 50*, LYPLA2 counter -7, Fam108b confirm 36* and Fam108b inh 60*.
COc1ccc(N2CCN(C(=S)Nc3ccccc3)CC2)cc1 was read as LYPLA1 inh 1, PREPL inh 5, PME-1 primary -1, Fam108B inh -5 and LYPLA2 counter -3.
Screening CC(C)(C)[C@H]1COC(=O)[C@@H](Cc2ccc(F)cc2)CC/C=C/C[C@@H](CC(=O)N[C@@H](CO)Cc2ccccc2)C(=O)N1 returned PREPL inh 32.
For CCN(CC)S(=O)(=O)c1ccc(Nc2nc3ccccc3n3nnnc23)cc1 the results were LYPLA1 inh -20, PREPL inh -7, PME-1 primary 10, Fam108B inh 26*, LYPLA2 counter -16 and Fam108b confirm 13.
Screening Oc1c(Br)cc(Br)cc1/C=N/Nc1ccc(Cl)nn1 returned LYPLA1 inh 0, PREPL inh 2, PME-1 primary 1, Fam108B inh 5 and LYPLA2 counter 2.
For COCc1cc(C)nc(N/N=C/c2ccc(Cl)c(Cl)c2)c1C#N the results were LYPLA1 inh 0, PREPL inh 0, PME-1 primary 6, Fam108B inh -1 and LYPLA2 counter -1.
Screening N=C1/C(=C\c2coc3ccccc3c2=O)C(=O)N=C2SC(c3ccncc3)=NN12 returned LYPLA1 inh -3, PREPL inh -13, PME-1 primary -55, Fam108B inh 9 and LYPLA2 counter -2.
For COc1cc(C(=O)NCC(=O)NNC(=O)C2COc3ccccc3O2)cc(OC)c1OC (configuration not stated) the results were LYPLA1 inh -2, PREPL inh 13, PME-1 primary 0 and LYPLA2 counter -3.
For O=C(N=Nc1c(O)[nH]c2ccc(F)cc12)c1ccc(NS(=O)(=O)c2cccs2)cc1 the results were LYPLA1 inh 4, PREPL inh 17, PME-1 primary 10 and LYPLA2 counter 1.
Screening COc1cccc(NC(=O)CN(C)C(=O)C2CCN(C(=O)c3ccccc3C)CC2)c1 returned LYPLA1 inh -2, PREPL inh -1, PME-1 primary 2, Fam108B inh 19*, LYPLA2 counter -1 and Fam108b confirm 0.
Screening O=C(NCCO)Nc1ccc2nc(-c3ccco3)c(-c3ccco3)nc2c1 returned LYPLA1 inh -7, PREPL inh 42, PME-1 primary 25, Fam108B inh 68*, LYPLA2 counter 4, Fam108b confirm 45* and Fam108b inh 0.

Screening results: PubChem, The Scripps Research Institute Molecular Screening Center
